Here are results for eight compounds from PubChem BioAssay (NCATS).

A short description of experiment [1]: qHTS for Activators of Parkin Expression: LOPAC Validation Assay (NLuc Reporter) (AID 720572;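 also: 0% = DMSO and 100% = positive control compound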). The note with it: Parkin promoter NanoLuc reporter cells, luminescence; series mostly up to 46.1 µM. In outline:
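Cells harboring the Parkin-promoter coincidence reporter were treated for 24 h at seven concentrations. NLuc output was measured sequentially after the FLuc channel and scaled between DMSO and positive control values.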
On the technique in general: qHTS replaces the single test concentration by a dilution series.

Experiment [2] can be described thus: qHTS for Activators of Parkin Expression: LOPAC Validation Assay (FLuc Reporter) (AID 720573;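 also: 0% = DMSO and 100% = positive control compounds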). The note with it: Cell line, PRKN promoter firefly luciferase reporter; series mostly up to 46.1 µM. In outline: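 Neuronal cell line stably expressing FLuc/NLuc coincidence reporter under the Parkin promoter, 1,500 cells/well, dosed 24 h after seeding in 7-point series for 24 h at 37 C. FLuc luminescence read; normalized to DMSO and positive control (100%).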

The target of experiment [3] is T1, Hexokinase-4 (Homo sapiens) + Glucokinase regulatory protein (Homo sapiens) (UniProt P35557+Q14397). Kind of experiment: qHTS assay for inhibitors of recombinant human GCK-GKRP interaction: ADP-Glo assay (AID 743206).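 Also: plate controls were DMSO plus enzyme for no effect and no enzyme for full effect.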 The note with it: ADP-Glo luminescence, 60 min; series mostly up to 76.9 µM. In a few lines:
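Pin-transferred compounds meet a 15 nM GST-GCK/15 nM FLAG-GKRP/2 uM S6P mix (dispense concentrations). ATP is then added to 0.4 mM final with 5 mM glucose, and the reaction runs 60 min at room temperature. ADP is quantified luminescently.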

The target of experiment [4] is T1, Hexokinase-4 (Homo sapiens) + Glucokinase regulatory protein (Homo sapiens). The experiment in a line: qHTS assay for inhibitors of recombinant human GCK-GKRP interaction: HTRF assay (AID 743207).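 Also: 0% = DMSO with GCK present and -100% = DMSO wells lacking GCK.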 The conditions noted are these: recombinant GCK-GKRP HTRF binding, 60 min, with sorbitol-6-phosphate; series mostly up to 57.5 µM. In a few lines:
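HTRF binding of 5 nM GST-GCK and 5 nM FLAG-GKRP with 2 uM S6P in pH 7.1 Hepes buffer (MgCl2, KCl, DTT, Tween 20, BSA). Anti-FLAG XL665 and anti-GST donor added, 60 min at room temperature; 665/615 nm read, normalized to with- and without-GCK controls.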

Experiment [5] can be described thus: qHTS Assay for Identifying Gametocytocidal Compounds (AID 743244).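 Also: % is scaled to controls: 0 for no effect and ±100 for the full control effect; actives lower the fluorescent signal which means gametocytes are killed.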 The conditions noted are these: P. falciparum 3D7 stage III-V gametocytes, alamarBlue, 72 h; max response: stronger effect = lower value. In a few lines:
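P. falciparum 3D7 stage III–V gametocytes (20,000 cells/well) were exposed to compounds for 72 h at 37 °C, 5% CO2. AlamarBlue was then added for 24 h; decreased resorufin fluorescence (Ex 525/Em 598 nm) indicated loss of viability.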

Experiment [6] in a line: qHTS assay for measurement of the activity of small molecule inhibitors on Zika virus induced Caspase-3 activity in human astrocytoma cells (AID 1224859).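 Also: plate controls were ZIKV-infected untreated cells for no effect and uninfected cells for full effect.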 The note with it: SNB-19 ZIKV-induced caspase-3/7, luminescence, 6 h; series mostly up to 45.7 µM. In outline:
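Luminescence read-out (Caspase-Glo 3/7, 30 min RT) of caspase activity in SNB-19 cells infected 6 h with ZIKV, 2 FFU/cell, after 1 h compound pretreatment; % inhibition from induction normalised to uninfected (0%) and infected (100%) wells.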

Experiment [7] in a line: qHTS assay for small molecule agonists of the antioxidant response element (ARE) signaling pathway measured by Nrf2-dependant transcriptional activity (AID 720636; active = well fitted curve in the direction sought with a large enough effect in the repeat runs; an effect the other way counts as inactive or inconclusive; also: % of control where 0% means no effect). The note with it: ARE-luc HepG2, Nrf2 luciferase reporter, 16 h; series mostly up to 92.4 µM. In outline: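 Nrf2-dependent transcription is measured in ARE-luc HepG2 cells: compound is applied for 16 hr at 37 C after a 6 hr attachment period, and luciferase activity is quantified by luminescence using ONE-Glo.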

The nature of experiment [8]: qHTS assay for small molecule antagonists of the retinoid-related orphan receptor gamma (ROR-gamma) signaling pathway - cell viability counter screen (AID 720652; active = well fitted curve in the direction sought with a large enough effect in the repeat runs; an effect the other way counts as inactive or inconclusive;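 also: potency is read from the fitted curve at half-maximal effect; compound exposure lasted 16 hr before ATP read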). The note with it: RORgamma reporter cell line viability counter screen; series mostly up to 92.2 µM. In outline: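 Cytotoxicity counter screen: intracellular ATP (CellTiter-Glo luminescence) measured in the doxycycline-induced CHO RORE-luciferase reporter line after 16 hr compound exposure at 37 C, 5% CO2.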

Experiment [9] is described as follows: qHTS assay for small molecule agonists of the antioxidant response element (ARE) signaling pathway measured by Nrf2-dependant transcriptional activity - cell viability counter screen (AID 720653; active = well fitted curve in the direction sought with a large enough effect in the repeat runs; an effect the other way counts as inactive or inconclusive; also: % is scaled to controls: 0 for no effect and ±100 for the full control effect). The note with it: ARE-bla HepG2 viability, CellTiter-Glo ATP luminescence, 16 h; max response: stronger effect = lower value. In outline:
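ARE-bla HepG2 cells (2,000/well) rested 5 hrs at 37C/5% CO2, then exposed to compounds in DMSO for 16 hrs. Viability was read in the same wells as intracellular ATP by luminescence, 30 min at room temperature after reagent addition.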

Experiment [10] is described as follows: qHTS assay for cell viability of HEK293 cells (AID 743288). Also: potency is read from the fitted curve at half-maximal effect; nearly all actives have a fitted effect of over 50% in size. The note with it: ATP luminescence (CellTiter-Glo), 18 h; max response: stronger effect = lower value. In outline:
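Steps: plate 2,000 parental HEK293 cells per well; incubate ≥5 h, 37 C; add compounds in DMSO; incubate 18 h, 37 C; add CellTiter-Glo; wait 30 min at room temperature; read luminescence.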

The nature of experiment [11]: qHTS assay for cell viability of the p53RE-bla HCT-116 cell line (AID 743292). Also: potency is read from the fitted curve at half-maximal effect; nearly all actives have a fitted effect of over 55% in size. The note with it: p53RE-bla HCT-116 viability, ATP luminescence, 16 h; series mostly up to 95 µM. In a few lines: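 ATP-based luminescence, 16 h compound exposure at 37 C, p53RE-bla HCT-116 cells at 4,000/well.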

Where “and” joins values, the source holds several entries; their conditions need not be identical. Identical values can stand only once. Unmarked numbers belong to inactive results. Results filed as inconclusive are left out. Calls of active or inactive are those of the source. Unless noted, calls follow the shape of the dose curve; as a rule, active = well fitted curve in the direction sought with a large enough effect; inconclusive = small, poorly fitted or top-dose-only effect, or another doubt; inactive = no such curve, though single readings can be large; an effect the other way counts as inactive or inconclusive.

T1 sequence (P35557 whole entry, looked up): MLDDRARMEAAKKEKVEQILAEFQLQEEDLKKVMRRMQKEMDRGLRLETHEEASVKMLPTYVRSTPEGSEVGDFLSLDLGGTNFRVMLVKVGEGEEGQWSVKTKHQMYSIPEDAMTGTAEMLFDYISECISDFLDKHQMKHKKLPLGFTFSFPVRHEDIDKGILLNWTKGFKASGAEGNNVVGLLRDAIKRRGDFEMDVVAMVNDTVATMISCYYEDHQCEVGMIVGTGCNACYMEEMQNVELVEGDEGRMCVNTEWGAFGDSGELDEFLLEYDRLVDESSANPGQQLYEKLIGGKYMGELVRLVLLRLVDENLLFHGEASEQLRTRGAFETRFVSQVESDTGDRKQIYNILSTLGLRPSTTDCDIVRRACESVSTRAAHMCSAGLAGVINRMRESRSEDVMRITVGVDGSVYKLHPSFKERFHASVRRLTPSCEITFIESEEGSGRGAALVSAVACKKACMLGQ
T1 sequence (Q14397 whole entry, looked up): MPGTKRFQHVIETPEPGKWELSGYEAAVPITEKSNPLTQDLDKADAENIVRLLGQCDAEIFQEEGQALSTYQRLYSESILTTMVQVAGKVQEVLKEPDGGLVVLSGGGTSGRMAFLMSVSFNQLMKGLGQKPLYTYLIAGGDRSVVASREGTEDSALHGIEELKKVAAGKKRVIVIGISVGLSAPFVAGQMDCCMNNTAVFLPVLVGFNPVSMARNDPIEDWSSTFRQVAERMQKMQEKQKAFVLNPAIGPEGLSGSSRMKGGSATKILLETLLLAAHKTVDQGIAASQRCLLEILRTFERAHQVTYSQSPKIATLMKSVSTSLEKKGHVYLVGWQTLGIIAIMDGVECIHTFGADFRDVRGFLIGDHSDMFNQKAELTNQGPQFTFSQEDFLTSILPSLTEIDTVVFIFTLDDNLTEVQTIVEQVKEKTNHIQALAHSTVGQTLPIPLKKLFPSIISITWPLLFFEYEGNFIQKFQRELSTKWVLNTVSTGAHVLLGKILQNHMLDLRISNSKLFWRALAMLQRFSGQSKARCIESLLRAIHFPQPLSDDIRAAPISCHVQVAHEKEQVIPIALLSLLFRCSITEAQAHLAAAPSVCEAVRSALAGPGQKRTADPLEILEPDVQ

`CCCCC#Cc1nc(NC)c2ncn([C@@H]3O[C@H](CO)[C@@H](O)[C@H]3O)c2n1`: the Potency entry in [1], in [2], in experiment [3], in experiment [4] and in experiment [6] was “inactive” throughout. The max response in [5] is 34.4%.
For `OC[C@H]1O[C@@H](n2cnc3c(NC4CCCC4)ncnc32)[C@H](O)[C@@H]1O`, the Potency entry in experiment [1], in [2], in experiment [3], in experiment [4] and in experiment [6] was “inactive” throughout. Besides, the max response in experiment [5] is -3.53%.
As for `N=C1N=C(N)c2cc3ccccc3cc21`, the Potency entry in [7] and in experiment [6] was “inactive” throughout. For the same compound, the Potency in experiment [8] was 42.2 µM (active); in experiment [10] it was 44.7 µM (active); in experiment [11], 50.1 µM (active). In addition, the max response in experiment [9] is -12.6%.
`O=C(O)CC[C@@H](C(=O)O)N1C(=O)c2ccccc2C1=O`: the Potency entry in [1], in experiment [2], in experiment [3], in experiment [4] and in [6] was “inactive” throughout. The max response in [5] is -10.9%.
Regarding `Nc1nc(Nc2ccccc2)nc2c1ncn2[C@@H]1O[C@H](CO)[C@@H](O)[C@H]1O`, the Potency entry in [1], in [2], in [3], in [4] and in experiment [6] was “inactive” throughout. For the same compound, in [5], the max response is 17.1%.
Regarding `OC[C@H]1O[C@@H](n2cnc3c(Nc4ccccc4)ncnc32)[C@H](O)[C@@H]1O`, the Potency result in experiment [1], in [3] and in experiment [6] was “inactive” each time. For the same compound, in experiment [5], the max response was -5.57%.
For the compound `NC(=O)C1=CN(C2OC(COP(=O)(O)OP(=O)(O)OC[C@H]3O[C@@H](n4cnc5c(N)ncnc54)[C@H](OP(=O)(O)O)[C@@H]3O)C(O)C2O)C=CC1` (stereo partly specified), the Potency result in [1], in [2], in [3], in experiment [4] and in experiment [6] was “inactive” in each case. Further, the max response in [5] was -6.13%.
Take `C[N+](C)(C)CCOP(=O)(O)OP(=O)([O-])OC[C@H]1O[C@@H](n2ccc(N)nc2=O)[C@H](O)[C@@H]1O`: the Potency result in [1], in experiment [2], in experiment [3], in experiment [4] and in [6] was “inactive” throughout. Further, the max response in experiment [5] was 1.57% and 1.8% and 27.7%.
